From the supplement of paper PMC10849652
The full data set covers some 7,900 targets. This sample favours those with a hit. About 0.6% of all pairs of compound and target were hits. A number with no mark means an inactive call.

Assays:
Experiment in all cases: log2 fold change, soluble protein after heating vs DMSO (PISA); higher = thermal stabilisation; K562 cells, 10 uM, 30 min; active = over 0.2 and 3.5 SD of the protein, either way, in both replicates (recomputed)
[1] = compound: C1COCCN1CCN2C3=CC=CC=C3N=C2NC(=O)C4=CC(=CC=C4)[N+](=O)[O-] [IRAK-1-4 Inhibitor I]
Procedure, shortened: (§1)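 Quantification of soluble protein used TMTpro 16plex LC-MS/MS, with channel sums equalised. Samples were the supernatant after 21,000xg for 90 min of pooled aliquots from K562 cells (2×10^6 cells/mL) treated with 10 μM compound for 30 min, heated for 3 min over 48°C-58°C, and extracted in PBS with 0.5% NP-40 at 4°C. Values, from duplicates, describe thermal stability against control samples on a log2 fold-change scale.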

[2] = compound: C=CC(=O)N1CCC[C@@H](n2nc(-c3ccc(Oc4ccccc4)cc3)c3c(N)ncnc32)C1 [ibrutinib]
Procedure, shortened: as §1

[3] = compound: CC(=O)c1cnc2ccc(-c3cc(Cl)c(O)c(Cl)c3)nc2c1N[C@H]1CC[C@H](CN(C)C)CC1
Procedure, shortened: as §1

[4] = compound: CC(C)(C)Cn1c(N)nc2ccc(-c3[nH]c(C(C)(C)C)nc3-c3ccc(F)cc3)nc21 [ralimetinib]
Procedure, shortened: as §1

[5] = compound: CC(C)(O)CC(=O)NCCn1ccc2ncnc(Nc3ccc(Oc4cccc(C(F)(F)F)c4)c(Cl)c3)c21
Procedure, shortened: as §1

[6] = compound: CC(C)C1=C2N=C(C=C(N2N=C1)NCC3=CC=CC=C3)NCCCCCCN
Procedure, shortened: as §1

[7] = compound: CC(C)C[C@@H](C=O)NC(=O)[C@H](CC(C)C)NC(=O)[C@H](CC(C)C)NC(=O)OCc1ccccc1
Procedure, shortened: as §1

[8] = compound: CC(C)N(C[C@H]1O[C@@H](n2cnc3c(N)ncnc32)[C@H](O)[C@@H]1O)[C@H]1C[C@@H](CCc2nc3cc(C(C)(C)C)ccc3[nH]2)C1 [pinometostat]
Procedure, shortened: as §1

[9] = compound: CC1=C(C(CC(=O)N1)C2=CC=C(C=C2)C(F)(F)F)C(=O)NC3=C(C=C4C(=C3)C=NN4)F
Procedure, shortened: as §1

[10] = compound: CC1=C(C2=C(C=C1)C(=O)C3=CC=CC=C3N2CCCN)C
Procedure, shortened: as §1

Chain of UniProt Q8N5F7 (Q8N5F7 whole entry, looked up): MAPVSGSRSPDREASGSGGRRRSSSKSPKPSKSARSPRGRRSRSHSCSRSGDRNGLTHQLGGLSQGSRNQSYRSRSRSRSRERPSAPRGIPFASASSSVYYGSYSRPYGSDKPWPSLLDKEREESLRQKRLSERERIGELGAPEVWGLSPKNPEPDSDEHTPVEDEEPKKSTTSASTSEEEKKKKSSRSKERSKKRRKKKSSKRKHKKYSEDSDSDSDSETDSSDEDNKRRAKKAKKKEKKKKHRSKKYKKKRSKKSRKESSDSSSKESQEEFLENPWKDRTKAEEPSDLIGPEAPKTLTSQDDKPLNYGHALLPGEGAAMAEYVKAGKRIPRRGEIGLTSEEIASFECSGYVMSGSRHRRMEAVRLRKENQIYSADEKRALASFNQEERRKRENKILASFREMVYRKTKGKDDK
Chain of UniProt Q96IV0 (Q96IV0 whole entry, looked up): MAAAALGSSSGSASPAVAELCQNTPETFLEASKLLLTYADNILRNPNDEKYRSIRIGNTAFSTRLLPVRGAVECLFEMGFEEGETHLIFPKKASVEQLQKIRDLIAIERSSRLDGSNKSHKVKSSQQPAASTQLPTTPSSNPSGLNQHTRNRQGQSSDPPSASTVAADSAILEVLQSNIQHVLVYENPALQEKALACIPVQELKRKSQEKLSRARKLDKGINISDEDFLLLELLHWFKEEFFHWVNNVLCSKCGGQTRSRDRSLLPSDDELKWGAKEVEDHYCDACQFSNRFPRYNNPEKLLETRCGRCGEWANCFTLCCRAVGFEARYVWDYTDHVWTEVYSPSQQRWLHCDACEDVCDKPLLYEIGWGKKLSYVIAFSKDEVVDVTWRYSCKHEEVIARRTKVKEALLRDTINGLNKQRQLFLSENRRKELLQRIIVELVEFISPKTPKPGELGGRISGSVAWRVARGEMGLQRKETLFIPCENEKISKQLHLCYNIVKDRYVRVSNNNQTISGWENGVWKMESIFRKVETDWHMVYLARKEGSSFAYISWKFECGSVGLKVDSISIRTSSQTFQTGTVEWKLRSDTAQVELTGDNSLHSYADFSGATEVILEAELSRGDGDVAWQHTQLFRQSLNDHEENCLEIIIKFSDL
Chain of UniProt Q8TEM1 (Q8TEM1 whole entry, looked up): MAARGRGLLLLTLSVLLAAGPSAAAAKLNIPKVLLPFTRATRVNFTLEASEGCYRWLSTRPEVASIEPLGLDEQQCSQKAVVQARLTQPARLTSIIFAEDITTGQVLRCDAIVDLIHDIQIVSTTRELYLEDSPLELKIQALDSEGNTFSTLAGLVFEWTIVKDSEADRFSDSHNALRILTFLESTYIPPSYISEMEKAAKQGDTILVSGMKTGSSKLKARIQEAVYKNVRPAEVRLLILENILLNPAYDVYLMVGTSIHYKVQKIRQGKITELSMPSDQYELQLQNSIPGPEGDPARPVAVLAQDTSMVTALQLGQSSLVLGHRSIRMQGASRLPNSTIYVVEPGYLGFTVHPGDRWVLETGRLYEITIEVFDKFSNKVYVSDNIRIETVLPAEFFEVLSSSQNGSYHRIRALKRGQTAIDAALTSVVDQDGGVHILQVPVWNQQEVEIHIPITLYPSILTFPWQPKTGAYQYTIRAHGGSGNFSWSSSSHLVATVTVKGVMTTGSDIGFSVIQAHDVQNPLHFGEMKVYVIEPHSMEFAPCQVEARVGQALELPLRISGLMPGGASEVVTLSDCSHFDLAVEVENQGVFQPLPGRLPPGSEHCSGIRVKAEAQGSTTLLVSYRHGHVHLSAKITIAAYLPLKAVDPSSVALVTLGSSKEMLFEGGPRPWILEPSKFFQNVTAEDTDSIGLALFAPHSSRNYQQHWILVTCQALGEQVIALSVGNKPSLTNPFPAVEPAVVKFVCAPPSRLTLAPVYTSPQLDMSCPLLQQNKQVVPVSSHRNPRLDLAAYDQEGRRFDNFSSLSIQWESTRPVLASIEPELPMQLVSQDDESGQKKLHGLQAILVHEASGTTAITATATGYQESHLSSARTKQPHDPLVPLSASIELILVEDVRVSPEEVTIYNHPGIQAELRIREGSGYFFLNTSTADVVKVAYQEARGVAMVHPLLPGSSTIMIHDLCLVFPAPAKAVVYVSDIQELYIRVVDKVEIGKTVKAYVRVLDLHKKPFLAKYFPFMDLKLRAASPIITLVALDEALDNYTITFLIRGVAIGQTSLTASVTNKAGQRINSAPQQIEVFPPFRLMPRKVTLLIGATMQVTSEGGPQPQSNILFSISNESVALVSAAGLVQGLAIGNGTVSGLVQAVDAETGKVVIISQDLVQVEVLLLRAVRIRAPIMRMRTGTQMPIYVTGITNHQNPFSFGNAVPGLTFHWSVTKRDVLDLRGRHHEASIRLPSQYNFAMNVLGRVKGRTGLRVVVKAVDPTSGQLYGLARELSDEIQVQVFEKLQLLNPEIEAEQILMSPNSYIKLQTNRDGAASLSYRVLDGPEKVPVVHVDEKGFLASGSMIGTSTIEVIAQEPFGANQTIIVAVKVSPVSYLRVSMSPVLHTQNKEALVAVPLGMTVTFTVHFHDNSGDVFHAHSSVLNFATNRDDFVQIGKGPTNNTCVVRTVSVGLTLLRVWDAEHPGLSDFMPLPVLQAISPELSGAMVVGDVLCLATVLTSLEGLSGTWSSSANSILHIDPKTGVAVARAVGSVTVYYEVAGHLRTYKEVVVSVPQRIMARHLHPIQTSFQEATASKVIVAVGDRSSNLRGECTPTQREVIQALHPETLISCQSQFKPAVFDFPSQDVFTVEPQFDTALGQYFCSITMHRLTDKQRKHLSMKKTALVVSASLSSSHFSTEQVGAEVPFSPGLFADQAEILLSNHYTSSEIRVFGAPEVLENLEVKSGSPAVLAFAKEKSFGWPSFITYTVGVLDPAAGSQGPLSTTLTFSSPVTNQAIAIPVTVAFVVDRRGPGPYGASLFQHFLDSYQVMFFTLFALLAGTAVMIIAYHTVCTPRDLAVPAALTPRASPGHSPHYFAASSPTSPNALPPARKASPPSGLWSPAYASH
Chain of UniProt O75323 (O75323 whole entry, looked up): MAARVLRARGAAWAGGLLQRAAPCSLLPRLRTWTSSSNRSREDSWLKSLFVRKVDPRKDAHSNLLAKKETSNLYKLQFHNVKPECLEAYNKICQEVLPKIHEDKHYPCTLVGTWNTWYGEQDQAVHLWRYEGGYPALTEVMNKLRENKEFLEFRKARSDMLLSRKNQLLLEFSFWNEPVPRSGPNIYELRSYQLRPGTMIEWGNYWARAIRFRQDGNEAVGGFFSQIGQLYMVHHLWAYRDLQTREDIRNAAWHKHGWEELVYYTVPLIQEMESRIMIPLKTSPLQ
Chain of UniProt P55786 (P55786 whole entry, looked up): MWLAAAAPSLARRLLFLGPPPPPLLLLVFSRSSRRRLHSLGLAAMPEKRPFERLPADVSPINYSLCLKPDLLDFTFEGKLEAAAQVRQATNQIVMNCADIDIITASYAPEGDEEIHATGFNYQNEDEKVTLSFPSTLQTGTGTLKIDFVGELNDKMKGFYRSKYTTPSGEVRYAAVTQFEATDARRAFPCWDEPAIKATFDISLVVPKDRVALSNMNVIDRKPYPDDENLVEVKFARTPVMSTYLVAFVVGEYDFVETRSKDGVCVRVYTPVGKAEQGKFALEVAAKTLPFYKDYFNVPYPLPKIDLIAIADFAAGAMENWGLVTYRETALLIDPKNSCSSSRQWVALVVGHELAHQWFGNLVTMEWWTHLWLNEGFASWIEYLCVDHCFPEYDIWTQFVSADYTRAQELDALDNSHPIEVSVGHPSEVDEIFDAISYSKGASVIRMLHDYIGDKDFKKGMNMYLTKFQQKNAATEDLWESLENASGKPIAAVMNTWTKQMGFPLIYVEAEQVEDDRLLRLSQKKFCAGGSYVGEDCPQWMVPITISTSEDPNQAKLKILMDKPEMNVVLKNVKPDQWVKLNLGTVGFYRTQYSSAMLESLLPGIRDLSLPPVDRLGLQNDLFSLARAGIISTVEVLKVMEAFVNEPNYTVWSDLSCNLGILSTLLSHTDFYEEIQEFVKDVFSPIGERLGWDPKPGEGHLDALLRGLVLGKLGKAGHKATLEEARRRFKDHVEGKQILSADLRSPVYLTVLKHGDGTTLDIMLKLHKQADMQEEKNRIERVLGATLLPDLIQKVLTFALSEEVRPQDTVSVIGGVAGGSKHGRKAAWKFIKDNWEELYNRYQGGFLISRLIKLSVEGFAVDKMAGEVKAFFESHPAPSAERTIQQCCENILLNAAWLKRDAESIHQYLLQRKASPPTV
Chain of UniProt O14950 (O14950 whole entry, looked up): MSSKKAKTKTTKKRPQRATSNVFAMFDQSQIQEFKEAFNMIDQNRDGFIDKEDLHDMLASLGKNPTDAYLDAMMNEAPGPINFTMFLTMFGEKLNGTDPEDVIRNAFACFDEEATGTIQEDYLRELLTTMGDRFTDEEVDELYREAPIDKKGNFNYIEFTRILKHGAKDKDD
Chain of UniProt Q969V5 (Q969V5 whole entry, looked up): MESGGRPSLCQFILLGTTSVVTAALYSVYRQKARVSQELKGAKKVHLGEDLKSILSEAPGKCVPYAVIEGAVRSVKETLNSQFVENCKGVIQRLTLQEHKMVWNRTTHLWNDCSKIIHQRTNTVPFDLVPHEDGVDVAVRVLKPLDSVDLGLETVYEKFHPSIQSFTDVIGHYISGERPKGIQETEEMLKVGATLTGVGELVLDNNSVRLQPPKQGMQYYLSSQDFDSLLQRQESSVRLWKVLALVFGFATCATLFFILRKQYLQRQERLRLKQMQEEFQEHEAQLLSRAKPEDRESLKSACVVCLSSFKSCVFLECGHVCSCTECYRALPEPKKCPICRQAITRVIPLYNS
Chain of UniProt O95169 (O95169 whole entry, looked up): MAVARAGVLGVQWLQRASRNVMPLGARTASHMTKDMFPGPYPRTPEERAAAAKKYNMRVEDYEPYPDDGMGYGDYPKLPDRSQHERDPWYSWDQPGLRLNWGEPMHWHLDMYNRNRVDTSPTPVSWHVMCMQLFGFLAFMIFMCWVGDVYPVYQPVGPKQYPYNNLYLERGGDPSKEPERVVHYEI
Chain of UniProt P56556 (P56556 whole entry, looked up): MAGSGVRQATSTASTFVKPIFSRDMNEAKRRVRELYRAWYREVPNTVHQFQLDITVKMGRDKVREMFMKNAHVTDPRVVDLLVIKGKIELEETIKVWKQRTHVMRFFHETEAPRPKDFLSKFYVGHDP

Row | Target | log2 fold change [1] | log2 fold change [2] | log2 fold change [3] | log2 fold change [4] | log2 fold change [5] | log2 fold change [6] | log2 fold change [7] | log2 fold change [8] | log2 fold change [9] | log2 fold change [10]
1 | ORC3 isoform 2 (UniProt Q9UBD5) | -0.113 | -0.015 | -0.132 | -0.059 | -0.383 | -0.338 | -0.013 | 0.012 | 0.045 | -0.049
2 | NOP53 (UniProt Q9NZM5) | -0.209 | 0.018 | 0.303 | 0.212 | 0.411 | 0.233 | 0.089 | 0.321 | -0.016 | -1.19 (active)
3 | OTUD4 (UniProt Q01804) | 0.007 | 0.008 | -0.029 | 0.1 | 0.013 | 0.035 | 0.052 | 0.128 | -0.033 | 0.244
4 | NUP210 (UniProt Q8TEM1) | 0.005 | -0.025 | -0.038 | -0.069 | -0.176 | -0.52 (active) | -0.007 | 0.001 | 0.026 | 0.047
5 | MND1 (UniProt Q9BWT6) | -0.022 | 0.069 | -0.053 | 0.052 | 0.008 | -0.182 | 0.173 | 0.076 | 0.058 | 0.043
6 | NPEPPS (UniProt P55786) | 0.039 | 0 | -0.013 | 0.021 | -0.117 | 0.254 (active) | -0.035 | -0.026 | -0.01 | 0.045
7 | NDUFA6 (UniProt P56556) | -0.004 | -0.031 | -0.092 | -0.046 | -0.214 | -0.05 | -0.045 | -0.083 | -0.03 | 0.175
8 | NIBAN1 (UniProt Q9BZQ8) | -0.125 | 0 | -0.163 | 0.084 | -0.07 | -0.277 (active) | 0.037 | 0.068 | -0.002 | 0.02
9 | NAP1L1 (UniProt P55209) | 0.04 | -0.041 | -0.012 | -0.003 | 0.021 | 0.017 | 0.021 | -0.029 | 0.105 | 0.004
10 | MRPS9 (UniProt P82933) | -0.061 | 0.024 | -0.022 | -0.023 | 0.001 | -0.059 | 0.07 | 0.018 | -0.048 | -0.243 (active)
11 | MIS12 (UniProt Q9H081) | 0.024 | 0.026 | -0.025 | -0.004 | -0.151 | -0.087 | 0.06 | 0.006 | 0.019 | -0.035
12 | NKAP (UniProt Q8N5F7) | 0 | 0.004 | -0.218 | 0.033 | 0.105 | -0.123 | 0.103 | 0.032 | 0.165 | -0.022
13 | NDUFB8 (UniProt O95169) | 0.001 | -0.01 | -0.004 | -0.063 | -0.36 (active) | -0.042 | 0.059 | 0.003 | 0.081 | 0.103
14 | NA, A0A096LPI6 | 0.065 | 0.022 | 0.046 | -0.057 | 0.008 | 0.058 | -0.016 | -0.043 | 0.018 | 0.004
15 | NBN (UniProt O60934) | -0.009 | -0.008 | -0.147 | -0.028 | -0.062 | -0.025 | 0.007 | 0.009 | -0.029 | -0.02
16 | MUL1 (UniProt Q969V5) | 0.009 | 0.009 | -0.113 | -0.008 | -0.068 | -0.004 | 0.027 | 0.021 | -0.016 | -0.01
17 | MRPS10 (UniProt P82664) | -0.024 | 0.02 | -0.065 | -0.031 | 0.01 | -0.027 | 0.066 | 0.045 | 0.041 | -0.28
18 | NEMP1 (UniProt O14524) | 0.003 | -0.01 | -0.081 | -0.03 | -0.023 | -0.508 (active) | 0.08 | 0.009 | 0.099 | -0.119
19 | MKNK1 (UniProt Q9BUB5) | -0.078 | -0.034 | 0.059 | 0.117 | -0.032 | -0.065 | 0.168 | -0.019 | -0.018 | 0.057
20 | NNT (UniProt Q13423) | 0.013 | -0.018 | -0.016 | -0.099 | -0.056 | 0.016 | -0.053 | -0.029 | -0.022 | 0.037
21 | NCAPD2 (UniProt Q15021) | -0.101 | -0.067 | 0.097 | 0.048 | -0.151 | -0.208 | 0.054 | 0.039 | -0.012 | -0.036
22 | NSDHL (UniProt Q15738) | 0.004 | 0.193 | -0.049 | -0.01 | 0.173 | -0.084 | -0.024 | -0.078 | -0.021 | 0.056
23 | NGLY1 (UniProt Q96IV0) | -0.091 | -0.052 | -0.059 | 0.018 | -0.07 | -0.071 | 0.036 | 0.088 | 0.04 | 0.123
24 | NIPSNAP2 (UniProt O75323) | 0.018 | 0.115 | -0.084 | -0.054 | 0.049 | 0.014 | -0.015 | -0.034 | 0.002 | 0.031
25 | MYL12B (UniProt O14950) | 0.047 | 0.043 | 0.067 | 0.143 | -0.013 | 0.005 | -0.015 | 0.011 | -0.045 | -0.004
26 | OGFR (UniProt Q9NZT2) | -0.023 | 0.001 | -0.235 | -0.014 | 0.109 | -0.028 | -0.008 | 0.149 | 0.036 | 0.044
27 | NUP205 (UniProt Q92621) | -0.035 | -0.038 | -0.1 | -0.027 | 0.032 | -0.167 | -0.058 | 0 | -0.005 | 0.018
